Here are results for 7 molecules from PubChem BioAssay (EPA / NIEHS).

Assay [1] is described as follows: APR_HepG2_MicrotubuleCSK_72hr: Apredica 72-hour HepG2 Assay for Microtubule CSK Stabilty (AID 2282919). Particulars: HepG2 microtubule cytoskeleton, high-content imaging, actives raise or lower the signal. The essentials: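 Read-out is tubulin fluorescence intensity from high-content imaging of HepG2 cells, with nuclei identified by Hoechst 33342. Treatment lasts 72 h at 0.39–200 uM, and curves are fitted bidirectionally against the DMSO negative control.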

A short description of assay [2]: APR_HepG2_P-H2AX_24hr: Apredica 24-hour HepG2 Assay for H2AX Phosphorylation (AID 2282920). To be noted: high-content imaging, actives raise or lower the signal. The essentials: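 HepG2 human liver cells were exposed for 24 hr to compounds at 0.39–200 uM in duplicate, with 0.5% v/v DMSO final. Fixed cells were immunostained for phospho-histone H2A.x plus Hoechst 33342, imaged by HCS fluorescence, and fitted bidirectionally against DMSO.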

Assay [3] can be described thus: APR_HepG2_StressKinase_72hr: Apredica 72-hour HepG2 Assay for Stress Kinase (AID 2282921). To be noted: HepG2 stress kinase (phospho-c-Jun) imaging, actives raise or lower the signal. The essentials:
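HepG2 cells treated 72 hr with 0.39–200 uM compound, 0.5% v/v DMSO, duplicate wells. After formaldehyde fixation and Triton permeabilization, stained with anti-phospho-c-Jun (1:500) and Cy3 secondary, imaged at 20x. Fitted in both directions against DMSO.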

Assay [4] in a line: APR_HepG2_StressKinase_24hr: Apredica 24-hour HepG2 Assay for Stress Kinase (AID 2282922). To be noted: HepG2 stress kinase (phospho-c-Jun) imaging, actives raise or lower the signal. In short, it runs like this: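 HepG2, 24 hr dosing, 0.39–200 uM in duplicate, 0.5% DMSO; formaldehyde fix (3.7%), 0.5% Triton X-100; anti-phospho-c-Jun + Cy3 secondary, Hoechst counterstain; ArrayScan imaging; bidirectional curve fit vs DMSO baseline.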

Assay [5] is described as follows: APR_HepG2_p53Act_72hr: Apredica 72-hour HepG2 Assay for p53 Activation (AID 2282923).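 Also: average cellular p53 protein immunofluorescence intensity in HepG2 cells.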 To be noted: high-content imaging, actives raise or lower the signal. In short, it runs like this:
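HepG2 cells exposed 72 h to 0.39–200 uM in 0.5% DMSO, duplicates. Fixed, permeabilized cells immunostained for p53 (Cy5) with Hoechst; imaged at 20x, fluorescence analyzed bidirectionally against DMSO.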

Assay [6] is described as follows: APR_HepG2_MitoMass_72hr: Apredica 72-hour HepG2 Assay for Mitochondrial Mass (AID 2282924).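 Also: MitoTracker Red CMXRos stain intensity per cell imaged as mitochondrial mass.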 Particulars: high-content imaging, actives raise or lower the signal. The essentials: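 HepG2, 72 hr cmpd, 10 conc 0.39–200 uM in dup, DMSO 0.5% v/v. MitoTracker Red CMXRos 250 nM 30 min pre-fix; formaldehyde 3.7% fix 30 min RT. HCS imaging, gain/loss fit vs DMSO.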
Assay [7] in a line: ATG_CRE_CIS: Attagene CIS-FACTORIAL HepG2 Assay for human cAMP Responsive Element (CRE) binding protein 3 (AID 2282926). Particulars: HepG2 CRE cis-reporter, Attagene multiplexed mRNA; actives raise or lower the signal. The essentials: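 HepG2 cells transiently transfected with a multiplexed reporter library (CRE-driven unit among them) were dosed for 24 h. Reporter mRNA was quantified by RT-PCR, fluorescent labelling, HpaI digestion and capillary electrophoresis, with bidirectional fitting against DMSO baseline.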

Assay [8] deals with CCAAT/enhancer-binding protein beta (Homo sapiens) (UniProt P17676). The assay is described as follows: ATG_C_EBP_CIS: Attagene CIS-FACTORIAL HepG2 Assay for human CCAAT/Enhancer Binding Protein (C/EBP) beta (AID 2282927). Particulars: HepG2 Attagene cis-factorial transcription factor reporter; actives raise or lower the signal. The essentials:
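Changes in reporter mRNA, rather than exogenous chimeric receptor activity, reflect native C/EBP signalling in transfected HepG2 cells dosed for 24 h; transcripts are detected by RT-PCR and capillary electrophoresis.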

The nature of assay [9]: ATG_CMV_CIS: Attagene CIS-FACTORIAL HepG2 Assay for human CMV (Internal Marker) (AID 2282928).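 Also: endpoint acts as a background internal control marker rather than a target.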 Particulars: HepG2 CMV promoter reporter, transcription factor profiling; actives raise or lower the signal. The essentials: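 Endogenous transcription factor activity read in HepG2 via transfected cis-promoter reporter units. After 24 h dosing, reporter mRNA measured by RT-PCR/capillary electrophoresis; gain or loss of signal fit relative to DMSO.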

The nature of assay [10]: ATG_DR4_LXR_CIS: Attagene CIS-FACTORIAL HepG2 Assay for human Liver X Receptor (LXR), DR4 submotif (AID 2282929). To be noted: HepG2 Attagene DR4 cis-reporter, mRNA transcription; actives raise or lower the signal. The essentials:
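Fluorescence intensity of labelled reporter cDNA fragments, separated by capillary electrophoresis, gives the signal. HepG2 cells bearing cis-regulated reporter constructs were treated 24 h; activity fitted bidirectionally relative to DMSO negative control.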

A structure can be active in one record and inactive in another. Activity calls are given as the source filed them. The calls were made as follows: active = hit-call score of the fitted dose curve at least 0.9, where 1 is the maximum; inactive = score below 0.9.

Sequence of CCAAT/enhancer-binding protein beta (Homo sapiens) (P17676 whole entry, looked up): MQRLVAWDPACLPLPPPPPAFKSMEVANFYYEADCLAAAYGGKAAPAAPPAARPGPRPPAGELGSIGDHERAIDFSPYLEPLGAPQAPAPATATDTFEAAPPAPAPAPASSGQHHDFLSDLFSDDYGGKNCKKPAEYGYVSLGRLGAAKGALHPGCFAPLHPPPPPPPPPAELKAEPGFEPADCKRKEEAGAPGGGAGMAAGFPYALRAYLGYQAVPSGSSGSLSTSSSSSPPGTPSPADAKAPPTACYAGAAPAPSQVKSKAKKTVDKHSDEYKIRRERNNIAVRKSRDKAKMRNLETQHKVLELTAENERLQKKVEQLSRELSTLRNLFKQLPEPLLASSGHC

As to `C=C(C)C(=O)[O][Sn]([CH2]CCC)([CH2]CCC)[CH2]CCC`, the outcome in assay [1], in assay [3], in [4], in assay [7], in [8] and in assay [10] was inactive. For the same molecule, the AC50 (as a rule, the concentration giving half of the maximal activity seen) was 0.159 µM (active) in assay [2], 0.0408 µM (active) in assay [5], 0.395 µM (active) in [6] and 0.288 µM (active) in assay [9].

Turning to `CCC(=O)C(CC(C)N(C)C)(c1ccccc1)c1ccccc1` (stereo not given), the half-maximal activity concentration (AC50) is 81.3 µM (active) in assay [1], 78.9 µM (active) in [3], 69.8 µM (active) in assay [5] and 92.4 µM (active) in assay [10]. Moreover, the outcome in [2], in assay [4], in [6], in assay [7], in assay [8] and in [9] was inactive.

Turning to `C[C@@H]1C[C@@H]([C@H](O)CC2CC(=O)NC(=O)C2)C(=O)[C@@H](C)C1`, the half-maximal activity concentration (AC50) in assay [1] was 1.11 µM (active); in assay [5], 4.8 µM (active); in assay [7], 11.1 µM (active); in [8], 1.31 µM (active) [middle of 4 runs]; in [9], 0.286 µM (active). Also, the call in assay [2], in assay [3], in [4], in assay [6], in assay [7] and in [9] was inactive.

Consider `Oc1cccc2cccnc12`, for which the molecule was classed as inactive in [1], in assay [2], in assay [4], in [7], in assay [8] and in assay [9]. Besides, the call in assay [10] was inactive. Moreover, the concentration at half-maximal activity (AC50) in assay [3] was 18.8 µM (active); in [5], 4.12 µM (active); in [6], 3.1 µM (active); in assay [9] it was 139 µM (active).

Turning to `Cc1cc(Cl)ccc1O[C@H](C)C(=O)O`, the result in assay [7], in assay [8], in [9] and in [10] was inactive.

On to `CC(=O)[O][Hg][c]1ccccc1`, for which the AC50 in assay [1] was 2.44 µM (active); in [2], 1.74 µM (active); in assay [3] it was 7.33 µM (active); in [4] it was 88.1 µM (active); in assay [5], 4.66 µM (active); in assay [6] it was 83.5 µM (active). Also, the half-maximal activity concentration (AC50) in [7] is 2.79 µM (active); in [8], 1.64 µM (active). Moreover, the call in [9] and in [10] was inactive.

Consider `O=C(Nc1ccc2[nH]ccc2c1)c1cc2cc(F)ccc2n1Cc1cccc(F)c1`, for which the result in assay [1], in assay [3], in assay [4] and in assay [7] was inactive. In addition, the AC50 in assay [2] is 38.8 µM (active); in assay [5], 19 µM (active); in assay [6], 26.9 µM (active); in [8], 20.3 µM (active); in assay [10] it was 7.44 µM (active).
